From PubChem
An excerpt weighted towards active compounds, which were near 14% of everything screened.
HCMV antiviral – blocks human cytomegalovirus replication | activity change, negative = inhibition, % at 57.5 µM | actives 4.5% (n = 410,000) | HFF cells, HCMV-luciferase reporter, 72 h; hits give low values | AID 1259415; in the data active = activity change below about -60%; inconclusive = no clear call, values can overlap the other calls; inactive = above about -39%
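Compounds were evaluated in HFFs infected with an HCMV luciferase reporter virus (MOI 1 PFU/cell). Luciferase in lysates collected 72 h post infection served as the replication measure.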
MARV entry inh – inhibitors of Marburg virus binding or cell entry; actives 1.8% (n = 300,000); AID 540276; Marburg virus pseudotyped entry inhibition, cell reporter; Potency, µM (top dose mostly 37.8 µM), for the others: at the highest dose activity change, negative = inhibition, most hits filed as inhibitors; calls by dose curve; tested in HEK293 cells; note: potency is the fitted concentration of half-maximal effect
Lassa entry inh – blocks Lassa virus binding to or entry into cells. Potency, µM (doses to about 37.9 µM), inactives show top-dose activity change, negative = inhibition, actives largely listed as inhibitors. Lassa virus pseudotype entry inhibition, cell reporter. actives 1.2% (n = 300,000). AID 540256; calls by dose curve; tested in HEK293 cells; note: potency is the fitted concentration of half-maximal effect; nearly all actives have a fitted effect of over 50% in size
Pf growth 48h – P. falciparum growth inhibition at 48 hours (one generation). Potency, µM (series often up to 28.7 µM), for the others: at the top dose activity change, negative = inhibition, most hits filed as inhibitors. P. falciparum luciferase growth in erythrocytes, 48 h. AID 504832. actives 5.9% (n = 310,000); note: potency is the fitted concentration of half-maximal effect
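Erythrocytes infected with P. falciparum carrying an integrated firefly luciferase reporter (2% hematocrit, 0.1% parasitemia final) were exposed to compounds in RPMI 1640 with 0.5% Albumax at 37 C, 5% CO2. Growth inhibition was scored as reduced luminescence.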
HCV inh – blocks hepatitis C virus; Huh7.5.1 HCVcc-Cre infection, luciferase reporter, 44 h; actives 3.4% (n = 340,000); Potency, µM (highest dose often 41.8 µM), without a hit: at the top dose activity change, negative = inhibition, hits mostly inhibitors; note: potency is the fitted concentration of half-maximal effect
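Cells (1,000/well) were plated 4 h before compound, then infected with HCVcc-Cre virus (~0.5 moi). After 44 h further culture, infection was read as luciferase luminescence following a 15 min substrate incubation at room temperature.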
Pf growth 96h – inhibits malaria parasite growth, 96 h | P. falciparum luciferase reporter growth, 96 h | Potency, µM (titrated, usually from 28.7 µM), without a hit: top-dose activity change, negative = inhibition, hits mostly inhibitors | actives 6.9% (n = 320,000) | AID 504834; note: potency is the fitted concentration of half-maximal effect
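Two parasite generations (96 h, 37 C, 5% CO2) of compound exposure in infected erythrocytes (0.05% parasitemia, 2% hematocrit). Luciferase-reporter P. falciparum; decreased luminescence indicates inhibited growth, aimed at apicoplast-acting delayed death.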
An asterisk follows results filed as active; i = inactive; ? = inconclusive; / = no result given; [ ] = remark or other dose. Unless noted, calls come from the whole dose curve; as a rule, active = well fitted inhibition curve with a large enough effect; inconclusive = small, poorly fitted or top-dose-only effect, or another doubt; inactive = no such curve, though single readings can be large or run the other way. % is set by controls: 0 for no effect and ±100 for the full control effect.

SMILES	HCMV antiviral	MARV entry inh	Lassa entry inh	Pf growth 48h	HCV inh	Pf growth 96h
Cc1cccc(NC(=S)N/N=C2\CC(C)(C)Oc3ccc(O)cc32)c1	-16	4.5µM*	-9%[46.1 µM]	?	?	?
COc1ccc(-c2cc(C)nc3c(-c4ccccc4)cnn23)cc1	37	-27%[46.1 µM]	?	13%	11µM*	19%
CN(C)c1ccc(CNCCC(Cc2ccccc2)c2ccco2)cc1 (stereo not drawn)	?	15µM*	?	?	?	9.3µM*
CCOc1ccc(NC(=O)Cn2cc(C(=O)c3ccco3)c3ccccc32)cc1	5	22%[46.1 µM]	2%[46.1 µM]	/	-4%	9%
CN(C)C(=O)Oc1cccc2c(OC(=O)N(C)C)cccc12	48	19%	24%	5%	15%	/
Cc1ccc2nc(NC(=O)CSc3[nH]c(=O)ncc3C)sc2c1	9	/	9%[46.1 µM]	/	/	/
Cc1ccc(Nc2nc(CSc3nnc(-c4ccccc4)n3C)cs2)cc1	?	?	?	80%	?	?
COc1ccc(C(=O)NCc2cc(C)nc3ccccc23)cc1	-24	?	?	11%	16µM*	11%
COc1ccc(-c2c(C)nn3c(C)cc(C)nc23)cc1	-30	13%	6%	0%	11µM*	50%
CCC(=O)c1cn(CC(=O)Nc2ccccc2)c2ccccc12	3	?	?	-3%	-11%	?
CCOc1ccc(CC2S/C(=N/c3ccccn3)NC2=O)cc1 (stereo not drawn)	-20	0%	?	15µM*	0%	80%
O=C(NCc1ccco1)c1ccccc1NS(=O)(=O)c1ccc(Cl)s1	-26	-20%[46.1 µM]	-18%	-1%	4%	/
Cc1cccc(S(=O)(=O)NC(=O)C2(C)CCN2C(=O)Cc2cccs2)c1 (stereo not drawn)	-33	/	/	/	/	/
OCCC1CN(Cc2cnc(-c3ccc(Cl)cc3)nc2)CCN1C1CCCCC1 (stereo not drawn)	?	/	/	10µM*	13µM*	8%
CN1CCC(C)(C(=O)Nc2ccc3c(c2)OCCO3)C1 (stereo not drawn)	-38	/	/	/	/	/
CCOC(=O)c1ccc(NC(=O)C(CC)(CC)C(=O)OCC)cc1	47	-2%	-29%	8.3µM*	8%	/
CCn1c(-c2ccccc2Cl)nn(CC(=O)Nc2cc(Cl)ccc2Cl)c1=S	?	?	?	?	13µM*	10µM*
CC(C)c1ccc(NC(=O)Cn2c(=O)n(CC3CCC(C(=O)NCCc4ccccc4)CC3)c(=O)c3ccccc32)cc1 (stereo not drawn)	35	0%[46.1 µM]	3%[46.1 µM]	/	/	/
CSc1ccc(-c2nc3ncccn3c2Nc2ccc(C)c(C)c2)cc1	23	?	-5%[46.1 µM]	/	/	/
CC(C)CCN(C(=O)Cc1ccc(Cl)c(Cl)c1)c1c(N)n(Cc2ccccc2)c(=O)[nH]c1=O	-31	2%	?	-16%	10µM*	?
CCc1c(C)nc2cc(-c3ccc(OC)c(OC)c3)nn2c1NCC1CC1	-8	?	?	/	11µM*	?
COc1ccccc1N1CCN(C(c2ccccn2)c2nnnn2C2CCCCC2)CC1 (stereo not drawn)	20	?	-12%	9.3µM*	10%	/
C=CC#CC[N+]1(CC#Cc2ccccc2)CCOCC1	?	?	10%	5.9µM*	36%	4.1µM*
FC(F)(F)c1ccccc1NC(=S)Nc1ccccc1	?	?	27%[46.1 µM]	7%	12%	1.5µM*
CCN1CCN(c2nc3ccccc3nc2C(C#N)C(=O)OCc2ccccc2)CC1 (stereo not drawn)	2	?	-21%	12µM*	-30%	?
SMILES	HCMV antiviral	MARV entry inh	Lassa entry inh	Pf growth 48h	HCV inh	Pf growth 96h
C[C@@H]1CCC[C@]2(O[C@H](CCO)C[C@@H](O)[C@@H]2O)O1	-8	/	/	/	10%	/
Cc1cc2c(c(=O)n1-c1ccccc1)C1O[C@](c3ccsc3)(Cc3ccccc31)O2	/	/	/	?	/	1.7µM*
C=C(C)C(=O)Nc1cccc(C2=NOC3(C2)C[C@@H](C(N)=O)N(C(=O)/C(C)=C/C)C3)c1 (stereo partly drawn)	-32	/	/	37%	16%	26%
Cc1cc(C)c(C#N)c(SCc2nnc(-c3ccccc3[N+](=O)[O-])o2)n1	-95*	?	?	1%	?	?
C=CC[C@@H]1C=C[C@H](ON=C2c3cc(OC)ccc3O[C@H](c3cccc(OC)c3)[C@@H]2O)[C@H](CO)O1	/	-5%[14.2 µM]	/	/	/	/
Cc1nc(Nc2ccncc2)c2oc3ccccc3c2n1	-98*	?	28%	/	8.9µM*	-2%[5.75 µM]
CNc1cncc(-c2cccc(C(=O)N(C)C)c2)n1	-33	/	/	/	/	/
Cc1nn(Cc2ccccc2Cl)c(C)c1NC(=O)C1C2CCC(O2)C1C(=O)O (stereo not drawn)	-8	-2%	?	8%	4%	/
COCc1cc(=O)n2[nH]cc(-c3ccccc3)c2n1	45	-1%	15%	30%	5%	-18%
CCOC(=O)[C@]12CCC=C1N(Cc1ccc(Cl)cc1Cl)C(=O)[C@H](CC(=O)NCc1ccccc1)C2	-9	/	/	/	/	/
Cc1cc(C)c(NC(=O)Cn2c(=O)n(CCC(=O)NCc3ccc4c(c3)OCO4)c(=O)c3ccccc32)c(C)c1	5	?	6%[46.1 µM]	/	/	/
